Measurements from PubChem BioAssay (Tox21).
Unmarked numbers belong to inactive results. Inconclusive results are not listed. Where a call stands in place of a potency, no number is given. The source made the active and inactive calls. Unless noted, the call rests on the fitted dose curve; in most records, active means well fitted curve in the direction sought with a large enough effect in the repeat runs; inconclusive means weak or mixed curves; inactive means no such curve, though single readings can be large; an effect the other way counts as inactive or inconclusive.

Assays:
[1] = qHTS assay to test for compound auto fluorescence at 535 nm (green) in HEK293 cells (AID 720680)
[2] = qHTS assay to test for compound auto fluorescence at 460 nm (blue) in HEK293 cell free culture (AID 720681)
How it was run: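 Test compounds were pinned into cell-free culture medium (DMEM with 10% FBS) and fluorescence was read directly at Ex/Em 405/460 nm. Signals were expressed as fluorescence equivalents of triamterene, with DMSO vehicle as control.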

[3] = qHTS assay to test for compound auto fluorescence at 535 nm (green) in HEK293 cell free culture (AID 720682)
How it was run: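 Green-channel intensity (Ex/Em 485/535 nm) was recorded from compound-treated wells containing only DMEM with 10% FBS. Fluorescein provided the equivalency standard.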

[4] = qHTS assay to test for compound auto fluorescence at 590 nm (red) in HEK293 cell free culture (AID 720683)
How it was run: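 Tox21 10K library compounds were pinned into cell-free DMEM with 10% FBS and fluorescence was read at excitation 540 nm. Activity is expressed as Rose Bengal sodium equivalency.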

[5] = qHTS assay to test for compound auto fluorescence at 590 nm (red) in HepG2 cell free culture (AID 720684)
How it was run: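 Measured in medium alone (MEM containing 10% FBS) following pintool addition of compound; emission at 590 nm with 540 nm excitation, referenced to Rose Bengal sodium.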

[6] = qHTS assay to test for compound auto fluorescence at 535 nm (green) in HepG2 cell free culture (AID 720686)
[7] = qHTS assay to test for compound auto fluorescence at 460 nm (blue) in HepG2 cells (AID 720687)
How it was run: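 Cells (2,000/well in MEM with 10% FBS) attached overnight at 37 C, then were exposed to compound or DMSO for 1 hr at 37 C, 5% CO2. Fluorescence read at Ex/Em 405/460 nm, expressed as triamterene-equivalent signal.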

[8] = molecular target: Glucocorticoid receptor (Homo sapiens) (UniProt P04150); assay: qHTS assay to identify small molecule agonists of the glucocorticoid receptor (GR) signaling pathway (AID 720691; active means well fitted activation curve with a large enough effect in the signal ratio in the repeat runs, not every such curve was filed as active; the % refers to the signal ratio)
Chain of Glucocorticoid receptor (Homo sapiens) (P04150 whole entry, looked up): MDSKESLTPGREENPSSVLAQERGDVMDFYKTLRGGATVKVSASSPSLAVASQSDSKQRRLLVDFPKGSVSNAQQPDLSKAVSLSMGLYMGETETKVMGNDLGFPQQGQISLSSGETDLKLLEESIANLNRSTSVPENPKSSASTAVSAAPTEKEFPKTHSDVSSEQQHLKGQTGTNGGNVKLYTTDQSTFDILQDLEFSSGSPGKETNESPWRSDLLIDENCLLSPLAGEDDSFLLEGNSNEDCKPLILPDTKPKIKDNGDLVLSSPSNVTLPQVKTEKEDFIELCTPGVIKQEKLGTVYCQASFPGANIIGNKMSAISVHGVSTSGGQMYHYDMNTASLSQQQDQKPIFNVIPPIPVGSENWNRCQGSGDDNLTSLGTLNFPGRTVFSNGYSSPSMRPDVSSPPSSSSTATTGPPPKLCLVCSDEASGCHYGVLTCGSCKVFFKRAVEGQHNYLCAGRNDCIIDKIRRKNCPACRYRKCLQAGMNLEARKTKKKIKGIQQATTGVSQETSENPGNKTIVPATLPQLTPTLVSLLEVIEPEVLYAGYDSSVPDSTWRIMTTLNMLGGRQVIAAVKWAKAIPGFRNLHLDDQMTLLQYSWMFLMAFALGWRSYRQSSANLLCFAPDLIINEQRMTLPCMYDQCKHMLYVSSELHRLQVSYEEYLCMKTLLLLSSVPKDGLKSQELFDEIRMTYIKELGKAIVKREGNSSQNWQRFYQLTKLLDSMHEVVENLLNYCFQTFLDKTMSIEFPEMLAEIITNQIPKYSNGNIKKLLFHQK
How it was run: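 GR-bla HeLa cells (beta-lactamase reporter under glucocorticoid response element) were plated 4 h at 37 C/5% CO2, given compounds in DMSO, and incubated 18 h at 37 C. LiveBLAzer B/G FRET substrate was added for 2 h at room temperature, then fluorescence intensity read.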

[9] = molecular target: Glucocorticoid receptor (Homo sapiens) (UniProt P04150); assay: qHTS assay to identify small molecule antagonists of the glucocorticoid receptor (GR) signaling pathway (AID 720692; active means well fitted inhibition curve with a large enough effect in the signal ratio in the repeat runs, not every such curve was filed as active; the % refers to the signal ratio; further: potency means the concentration at half of the fitted maximal effect)
How it was run: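 GR-bla HeLa cells (beta-lactamase reporter under glucocorticoid response element) were pre-plated 4 h at 37 C, treated with compounds plus 5 nM dexamethasone (final) for 18 h, then read by LiveBLAzer B/G FRET fluorescence after 2 h.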

[10] = qHTS assay to identify small molecule antagonists of the glucocorticoid receptor (GR) signaling pathway - cell viability counter screen (AID 720693); further: nearly all actives have a fitted effect of over 55% in size
[11] = qHTS assay for identifying genotoxic compounds that show differential cytotoxicity against isogenic chicken DT40 cell lines with known DNA damage response pathways - wild type cell line (AID 743012); further: nearly all actives have a fitted effect of over 60% in size; further: potency means the concentration at half of the fitted maximal effect
How it was run: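 Parental DNA repair-proficient DT40 cells, 300 per well, were pre-incubated ~0.5 h at 37 C/5% CO2, pin-dosed with compounds in DMSO, then incubated 40 h. Viability was read as CellTiter-Glo luminescence after 30 min at room temperature.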

[12] = qHTS assay for identifying genotoxic compounds that show differential cytotoxicity against isogenic chicken DT40 cell lines with known DNA damage response pathways - Rev3 mutant cell line (AID 743014); further: nearly all actives have a fitted effect of over 55% in size; further: potency means the concentration at half of the fitted maximal effect
[13] = qHTS assay for identifying genotoxic compounds that show differential cytotoxicity against isogenic chicken DT40 cell lines with known DNA damage response pathways - Rad54/Ku70 mutant cell line (AID 743015); further: nearly all actives have a fitted effect of over 60% in size; further: potency means the concentration at half of the fitted maximal effect
[14] = qHTS assay to identify small molecule antagonists of the androgen receptor (AR) signaling pathway - cell viability counter screen (AID 743033; further: nearly all actives have a fitted effect of over 45% in size)
[15] = qHTS assay to identify small molecule antagonists of the androgen receptor (AR) signaling pathway using the MDA cell line - cell viability counter screen (AID 743041; further: nearly all actives have a fitted effect of over 45% in size; further: potency means the concentration at half of the fitted maximal effect)
How it was run: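 Viability counter screen run alongside the AR antagonist reporter: cells seeded 5 h before compound, R1881 added, 16 h incubation at 37C without CO2, fluorescent CellTiter-Fluor signal quantified.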

[16] = qHTS assay to test for compound auto fluorescence at 460 nm (blue) in HepG2 cell free culture (AID 720685)
How it was run: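 Compound (23 nL) or DMSO pinned into cell-free MEM with 10% FBS; blue fluorescence read at 405/460 nm excitation/emission, expressed as auto-fluorescence equivalency to triamterene.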

[17] = molecular target: Androgen receptor (Homo sapiens) (UniProt P10275); assay: qHTS assay to identify small molecule antagonists of the androgen receptor (AR) signaling pathway (AID 743035; active means well fitted inhibition curve with a large enough effect in the signal ratio in the repeat runs, not every such curve was filed as active; the % refers to the signal ratio; further: potency means the concentration at half of the fitted maximal effect)
Chain of Androgen receptor (Homo sapiens) (P10275 whole entry, looked up): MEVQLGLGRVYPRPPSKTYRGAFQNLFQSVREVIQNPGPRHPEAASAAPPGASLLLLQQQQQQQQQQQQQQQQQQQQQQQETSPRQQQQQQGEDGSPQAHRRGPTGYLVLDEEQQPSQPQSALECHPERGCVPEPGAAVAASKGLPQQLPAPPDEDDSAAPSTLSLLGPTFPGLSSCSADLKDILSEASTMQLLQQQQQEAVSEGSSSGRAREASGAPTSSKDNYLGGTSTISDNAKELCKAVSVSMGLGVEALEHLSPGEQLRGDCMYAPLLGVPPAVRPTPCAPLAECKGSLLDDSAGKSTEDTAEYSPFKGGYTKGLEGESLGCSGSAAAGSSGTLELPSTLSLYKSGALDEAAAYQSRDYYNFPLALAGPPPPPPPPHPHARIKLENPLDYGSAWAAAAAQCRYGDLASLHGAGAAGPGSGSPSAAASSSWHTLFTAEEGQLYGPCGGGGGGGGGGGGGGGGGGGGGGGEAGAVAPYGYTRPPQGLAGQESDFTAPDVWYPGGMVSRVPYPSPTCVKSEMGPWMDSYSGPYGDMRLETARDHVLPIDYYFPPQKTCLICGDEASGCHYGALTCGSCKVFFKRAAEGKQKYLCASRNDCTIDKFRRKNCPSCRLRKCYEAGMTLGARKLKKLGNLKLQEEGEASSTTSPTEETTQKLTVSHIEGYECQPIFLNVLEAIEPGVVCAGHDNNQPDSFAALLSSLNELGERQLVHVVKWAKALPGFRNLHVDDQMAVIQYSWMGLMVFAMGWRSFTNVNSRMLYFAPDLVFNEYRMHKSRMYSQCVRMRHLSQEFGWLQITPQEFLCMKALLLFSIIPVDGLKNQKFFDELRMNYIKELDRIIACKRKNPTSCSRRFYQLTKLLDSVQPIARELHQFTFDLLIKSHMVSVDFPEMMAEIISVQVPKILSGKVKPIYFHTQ
How it was run: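 HEK293 cells stably carrying a UAS-driven beta-lactamase reporter (AR-UAS-bla GripTite) were plated for 4 h at 37C, then given compound and the agonist R1881 and incubated 16 h. Reporter activity was read by LiveBLAzer B/G FRET fluorescence after 2 h at room temperature.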

[18] = molecular target: Androgen receptor (Homo sapiens) (UniProt P10275); assay: qHTS assay to identify small molecule agonists of the androgen receptor (AR) signaling pathway using the MDA cell line (AID 743040; further: nearly all actives have a fitted effect of over 20% in size)
How it was run: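 Luminescence from ONE-Glo, read after 30 min at room temperature, reflects MMTV-driven luciferase in MDA-kb2 cells (AR- and GR-responsive). Treatment lasted 16 h at 37C, 0% CO2.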

[19] = molecular target: Androgen receptor (Homo sapiens) (UniProt P10275); assay: qHTS assay to identify small molecule antagonists of the androgen receptor (AR) signaling pathway using the MDA cell line (AID 743042; further: nearly all actives have a fitted effect of over 55% in size; further: potency means the concentration at half of the fitted maximal effect)
How it was run: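 MDA-kb2 cells (human breast carcinoma, stably carrying an MMTV-luciferase reporter responsive to AR and GR) were plated at 3,000 cells/well and preincubated 5 hr at 37C, then given compound plus R1881 agonist for 16 h. ONE-Glo luminescence was read.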

[20] = molecular target: Androgen receptor (Homo sapiens) (UniProt P10275); assay: qHTS assay to identify small molecule agonists of the androgen receptor (AR) signaling pathway (AID 743036; active means well fitted activation curve with a large enough effect in the signal ratio in the repeat runs, with a control signal flat, not every such curve was filed as active; the % refers to the signal ratio)
How it was run: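 Cell-based FRET reporter assay: HEK293 line with a UAS-beta-lactamase construct, compounds added in DMSO, 16 h exposure at 37C, then 2 h substrate step at room temperature and fluorescence intensity read.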

CCC(C)COC(C)=O (stereo not given)
outcome [1]: inactive | Potency [2]: inactive | outcome [3]: inactive | outcome [4]: inactive | outcome [5]: inactive | outcome [6]: inactive | Potency [7]: inactive | Potency [8]: inactive | Potency [9]: inactive | Potency [10]: inactive | Potency [11]: inactive | Potency [12]: inactive | Potency [13]: inactive | Potency [14]: inactive

CCn1cc(C(=O)O)c(=O)c2cc(F)c(N3CCNCC3)cc21
outcome [1]: inactive | Potency [2]: inactive | outcome [3]: inactive | outcome [4]: inactive | outcome [5]: inactive | outcome [6]: inactive | Potency [7]: inactive | Potency [8]: inactive | Potency [9]: inactive | Potency [10]: inactive | Potency [11]: inactive | Potency [12]: inactive | Potency [14]: inactive | Potency [15]: inactive

CC(O)c1ccccc1 (stereo not given)
outcome [1]: inactive | Potency [2]: inactive | outcome [3]: inactive | outcome [4]: inactive | outcome [5]: inactive | Potency [16]: inactive | outcome [6]: inactive | Potency [10]: inactive | Potency [11]: inactive | Potency [13]: inactive | Potency [14]: inactive

O=[N+]([O-])c1cc(C2CCCCC2)c(O)c([N+](=O)[O-])c1
outcome [1]: inactive | Potency [2]: inactive | outcome [3]: inactive | outcome [4]: inactive | outcome [5]: inactive | outcome [6]: inactive | Potency [7]: inactive | Potency [8]: inactive | Potency [11]: 17.2 µM (active) | Potency [12]: 21.6 µM (active) | Potency [13]: 19.3 µM (active) | Potency [17]: 5.48 µM (active) | outcome [18]: inactive | Potency [15]: 30.5 µM (active) | Potency [19]: 12.2 µM (active)

COc1ccccc1Oc1c(NS(=O)(=O)c2ccc(C(C)(C)C)cc2)nc(-c2ncccn2)nc1OCCO
outcome [1]: inactive | Potency [2]: inactive | outcome [3]: inactive | outcome [4]: inactive | outcome [5]: inactive | outcome [6]: inactive | Potency [7]: inactive | Potency [8]: inactive | Potency [9]: inactive | Potency [10]: inactive | Potency [11]: inactive | Potency [12]: inactive | Potency [13]: inactive | Potency [14]: inactive | Potency [15]: inactive

N#CCCN(CCO)CCO
outcome [1]: inactive | Potency [2]: inactive | outcome [3]: inactive | outcome [4]: inactive | outcome [5]: inactive | outcome [6]: inactive | Potency [8]: inactive | Potency [9]: inactive | Potency [10]: inactive | Potency [11]: inactive | Potency [12]: inactive | Potency [13]: inactive | Potency [14]: inactive

O=C(Cn1ccnc1[N+](=O)[O-])NCCO
outcome [1]: inactive | Potency [2]: inactive | outcome [3]: inactive | outcome [4]: inactive | outcome [5]: inactive | outcome [6]: inactive | Potency [7]: inactive | Potency [11]: inactive | Potency [12]: inactive | Potency [13]: inactive | Potency [14]: inactive | Potency [17]: inactive | outcome [20]: inactive | outcome [18]: inactive | Potency [15]: inactive | Potency [19]: inactive

C=CCc1ccccc1OCC(O)CNC(C)C (stereo not given)
outcome [1]: inactive | Potency [2]: inactive | outcome [3]: inactive | outcome [4]: inactive | outcome [5]: inactive | outcome [6]: inactive | Potency [7]: inactive | Potency [10]: inactive | Potency [11]: inactive | Potency [14]: inactive | Potency [17]: inactive | outcome [20]: inactive | outcome [18]: inactive | Potency [15]: inactive | Potency [19]: inactive

C=C1c2cccc(O)c2C(O)=C2C(=O)[C@]3(O)C(O)=C(C(N)=O)C(=O)[C@@H](N(C)C)[C@@H]3[C@@H](O)[C@H]12
fluorescence, % of fluorescein [1]: 0.0422% [at 18.6 µM] | fluorescence, % of fluorescent control [2]: 1.43% [at 18.6 µM] | activity change [3]: -0.0974% [at 18.6 µM] | fluorescence, % of fluorescent control [4]: 0.464% [at 18.6 µM] | fluorescence, % of Rose Bengal [5]: -0.515% [at 18.6 µM] | fluorescence, % of fluorescein control [6]: -0.0019% [at 18.6 µM] | fluorescence, % of fluorescent control [7]: 1.19% [at 18.6 µM] | Potency [8]: inactive | Potency [9]: inactive | Potency [10]: inactive | Potency [11]: inactive | Potency [12]: inactive | Potency [13]: inactive | Potency [14]: inactive | Potency [15]: inactive

O=C1C(=O)c2ccccc2C(O)=C1C1CCC(c2ccc(Cl)cc2)CC1 (stereo not given)
fluorescence, % of fluorescein [1]: -0.014% [at 18.6 µM] | fluorescence, % of fluorescent control [2]: -0.0599% [at 18.6 µM] | activity change [3]: -0.0167% [at 18.6 µM] | fluorescence, % of fluorescent control [4]: 0.0147% [at 18.6 µM] | fluorescence, % of Rose Bengal [5]: 0.0009% [at 18.6 µM] | fluorescence, % of fluorescent control [16]: 0.0263% [at 18.6 µM] | fluorescence, % of fluorescein control [6]: 0.136% [at 18.6 µM] | Potency [10]: inactive | Potency [11]: 5.07 µM (active) | Potency [12]: inactive | Potency [14]: inactive | Potency [15]: inactive

CN(C)CCN1C(=O)c2ccccc2N(C)c2ccccc21
outcome [1]: inactive | Potency [2]: inactive | outcome [3]: inactive | outcome [4]: inactive | outcome [5]: inactive | outcome [6]: inactive | Potency [7]: inactive | Potency [10]: inactive | Potency [11]: inactive | Potency [12]: inactive | Potency [13]: inactive | Potency [14]: inactive | Potency [15]: inactive

Clc1cc(Cl)nc(Cl)n1
outcome [1]: inactive | Potency [2]: inactive | outcome [3]: inactive | outcome [4]: inactive | outcome [5]: inactive | outcome [6]: inactive | Potency [7]: inactive | Potency [10]: inactive | Potency [12]: inactive | Potency [13]: inactive | Potency [14]: inactive | Potency [15]: inactive

COc1cc(C(=O)NCCCCCC(=O)O)cc(OC)c1OC
outcome [1]: inactive | Potency [2]: inactive | outcome [3]: inactive | outcome [4]: inactive | outcome [5]: inactive | outcome [6]: inactive | Potency [7]: inactive | Potency [8]: inactive | Potency [9]: inactive | Potency [10]: inactive | Potency [11]: inactive | Potency [14]: inactive | Potency [15]: inactive

CCOC(=O)C1=C(C)NC(C)=C(C(=O)OC)C1c1cccc(Cl)c1Cl (stereo not given)
outcome [1]: inactive | Potency [2]: inactive | outcome [3]: inactive | outcome [4]: inactive | outcome [5]: inactive | outcome [6]: inactive | Potency [8]: inactive | Potency [9]: 10.7 µM (active) | Potency [10]: inactive | Potency [11]: 23.7 µM (active) | Potency [14]: inactive | Potency [15]: inactive
